According to the supplement of paper PMC10338343:
± gives the standard deviation.

System: MILI (PIWIL2) piRISC loaded with piRNA #1 (26 nt)
Assay: pre-steady-state target cleavage rate (min^-1); guide: piRNA #1 5'p-UGAGGUAGUAGGUUGUAUAGUAUCCA; MIWI and MILI are mouse PIWI proteins and EfPiwi is from a freshwater sponge; tags in brackets are library labels; higher = faster piRNA-guided slicing of the target
Settings: auxiliary factor: 500 nM mouse GTSF1
Procedure, shortened: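 With or without 500 nM GTSF1 partner protein, 1 nM active affinity-purified piRISC carrying one synthetic guide was mixed with 0.1 nM transcribed, DNA-blocked target RNA library in HEPES–potassium acetate buffer at 33 °C for 0–8 or 0–960 min. Uncleaved targets were sequenced and normalised to depth and to weakly complementary targets, three trials were pooled, and k3 was capped at 0.0001 min^-1. The pre-steady-state cleavage rate came from a burst-and-steady-state fit.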

Row | Sequence | pre-steady-state target cleavage rate
1 | GGAGACCUUACUAUACAACCUACUUCCACA | 0.0518 ± 0.013
2 | GGAGACCUUACUAAACAACCUACUUCCUCA | 0.0656 ± 0.014
3 | GGAGACCUUACUAAACAUCCUACUACCUCA | 0.208 ± 0.017
4 | GGAGUGGAUACUUUACAACCUACUACCACA | 0.0946 ± 0.011
5 | GGAGACCUAUCUAUACAACCUACCUACCUCA | 0.0519 ± 0.0097
6 | GGAGACCUAUGAUAUGUACCUACUUGCUCA | < 0.0001
7 | GGAGACCUAUGAAUACAACGAUGAUGGAGA [g12:g18:cont:t1A] | < 0.0001
8 | GGAGACCUAACUAUACAACCUACAUGCUCA | 0.0479 ± 0.022
9 | GGAGACCUAUGAUAUGUUGGUACUACCAGA [g4:g10:cont:t1A] | < 0.0001
10 | GGAGACCUAACUAUAGAACCUACUACGUCA | 0.0322 ± 0.01
11 | GGAGACCUAACUAUUCAACCUACUACGUCA | 0.0338 ± 0.011
12 | GGAGACCUAUGAUAACAACCUACUACCGUCA | 0.00366 ± 0.0026
13 | GGAGACCUUAGUAUACAACCUACUAGCUCA | 0.00944 ± 0.0043
14 | GGAGACCUAUGUUACAACCUACUACCUCA | 0.0425 ± 0.0076
15 | GGAGACCUAUCUAUACAACCUACAUGCUCA | 0.068 ± 0.021
16 | GGAGACCUUACAAUACAACCUACUACCACA | 0.133 ± 0.015
17 | GGAGACCUAUGUAUUCAACCUACUACCUCA | 0.0588 ± 0.0091
18 | GGAGACCUUACUAUACAACGUUCUACCUCA | 0.00546 ± 0.0015
19 | GGAGACCUAUGAAUACAUCCUACAACCUCA | 0.0119 ± 0.0025
20 | GGAGACCUAUGAAAACAACCUACUUCCUCA | 0.00368 ± 0.002
21 | GGAGAGCAUACAAUACAACCUACUACCUCA | 0.206 ± 0.017
22 | GGAGACCAUACUAAAGAACCUACUACCUCA | 0.11 ± 0.012
23 | GGAGACCUAUCUAUACAACCUACUAGCACA | 0.0357 ± 0.012
